# Results taken from PubChem BioAssay (NCI).
# About 83,000 compounds went through this panel and 20% of them were active in at least one assay; those are over-represented in the sample as a whole.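 Single-concentration screen, 48 h exposure, 96-well plates. Endpoint: percent growth. Below 10 = active.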 A number with no mark means an inactive call. Activity calls are given as the source filed them.
# Tests used:
# Test in all cases: NCI-60 one-dose screen, 48 h (100 = growth as untreated, 0 = no growth, -100 = all killed)
# Settings in all cases: 10 µM unless noted
# DU-145 prostate = system: DU-145 prostate
# K-562 leukemia = system: K-562 leukemia
# MALME-3M melanoma = system: MALME-3M melanoma
# MDA-MB-231 breast = system: MDA-MB-231 breast
# RXF 393 renal = system: RXF 393 renal
# SF-268 CNS = system: SF-268 CNS
# SF-539 CNS = system: SF-539 CNS
# UACC-257 melanoma = system: UACC-257 melanoma
# M14 melanoma = system: M14 melanoma
# SF-295 CNS = system: SF-295 CNS
SMILES,growth (DU-145 prostate),growth (K-562 leukemia),growth (MALME-3M melanoma),growth (MDA-MB-231 breast),growth (RXF 393 renal),growth (SF-268 CNS),growth (SF-539 CNS),growth (UACC-257 melanoma),growth (M14 melanoma),growth (SF-295 CNS)
ClCCN(CCCl)Cc1ccc(Nc2ccnc3cc(Cl)ccc23)cc1,18.6%,35.6%,57.4%,56.3%,-59.1% (active),25.3%,-20.2% (active),56.2%,49.7%,–
CCCCCCCC(=O)OCC(=O)[C@]1(O)Cc2c(O)c3c(c(O)c2[C@@H](OC2CC(N)C(O)C(C)O2)C1)C(=O)c1c(OC)cccc1C3=O (stereo partly specified),-100% (active),-86.7% (active),-70.7% (active),-72.4% (active),–,-82.1% (active),-79.9% (active),-98.2% (active),-69.8% (active),-68.1% (active)
c1ccc(Nc2nc(-c3ccccc3)c[se]2)cc1,98.4%,80.1%,78.6%,64.3%,–,95.7%,93.7%,98.6%,87.3%,93%
CC12CC(=O)C3(SC#N)C(CCC4=CC(=O)CCC43C)C1CCC2=O (stereo unspecified),46.2%,89%,50.2%,100%,56.5%,101%,–,75.9%,89%,–
COC(=O)C1OC(Oc2ccc(N(CCCl)CCCl)cc2)C(OC(C)=O)C(OC(C)=O)C1OC(C)=O (stereo unspecified),104%,94.6%,96.1%,88.5%,–,79.1%,70.9%,79.6%,102%,53.1%
C[C@]12CC[C@@H]3c4ccc(Oc5nc(N6CC6)nc(N6CC6)n5)cc4CC[C@H]3[C@@H]1CCC2=O,7.1% (active),18%,65.4%,74.5%,-6.13% (active),29.9%,21.6%,65.5%,44.7%,–
COc1ccc(/C=C\c2cc(OC)c(OC)c(OC)c2)cc1OCC(=O)Nc1nc2ccc(C(F)(F)F)cc2s1,0.679% (active),16%,43.8%,12.8%,-4.84% (active),43%,-18.6% (active),50%,22.3%,–
O=[N+]([O-])c1ccc(OP(=O)(CCl)N(CCCl)CCCl)cc1 (stereo unspecified),110%,97.1%,109%,124%,101%,104%,105%,99.9%,98.6%,–
O=C(O)CNC(=O)C(Cl)(Cl)Cl,107%,108%,97.6%,103%,92.1%,104%,103%,88%,107%,–
CCCCCC1(CCBr)C(=O)NC(=O)NC1=O,109%,94.1%,108%,107%,107%,–,96.6%,91%,112%,–
CCC1(C)CC(CCNCc2ccccc2O)(c2ccc(C)cc2)CCO1 (stereo unspecified),103%,101%,109%,106%,111%,105%,99.1%,107%,104%,–
O=C1CCC2(O)[C@@H]3Cc4ccc(O)c5c4[C@]2(CCN3Cc2ccoc2)C1O5 (stereo partly specified),106%,93.9%,96.7%,106%,116%,108%,97.8%,103%,100%,–
CC1(C)N=C(N)N=C(N)N1c1ccc(CCCCc2ccc(Cl)c(S(=O)(=O)F)c2)c(Cl)c1,35.3%,9.3% (active),17.4%,52.6%,–,18.7%,14%,18.3%,20.7%,18.7%
CC1(C)N=C(N)N=C(N)N1c1cccc(CCCCc2ccc(Cl)c(S(=O)(=O)F)c2)c1,47.5%,16.4%,56%,69.8%,–,35.9%,19.9%,33.6%,–,39%
CN(C)C(=O)Oc1ccccc1,108%,111%,109%,115%,122%,–,93.7%,98.9%,103%,103%
CC(=O)/C=C/c1ccc2c(c1)OCO2,104%,106%,92%,95.1%,–,106%,102%,91.7%,100%,94.1%
COC1=CC(=O)O[C@@H](/C=C/c2ccc3c(c2)OCO3)C1,141%,93.9%,119%,107%,–,111%,107%,120%,109%,122%
CCCc1cc(O)c2c3c(c(=O)oc2c1)CN(C)CC3,43%,12%,-1.24% (active),60.4%,10.9%,37%,31.7%,68.5%,16.4%,–
Nc1nc([Se])c2ncn(C3OC(CO)C(O)C3O)c2n1 (stereo unspecified),39.9%,21.7%,69.3%,22%,–,87%,81%,83.8%,40.6%,42.6%
CCOC(=O)C(Cc1ccc(N(CCCl)CCCl)cc1)NC(=O)C(CC(C)C)NC(C)=O (stereo unspecified),14.3%,12.6%,-33% (active),51.6%,-15.5% (active),5.5% (active),13.2%,24.2%,-4.57% (active),–
COc1cc(NC(C)CCCNC2CN3CCC2CC3)c2ncccc2c1 (stereo unspecified),112%,22.8%,81.3%,55.1%,66.1%,89.6%,82.3%,39.9%,51.2%,–
CC1CCCC(C[N+](C)(C)C)C1=O (stereo unspecified),115%,88.3%,76.5%,104%,112%,112%,94.2%,112%,101%,–
[Au+].[N-]=C=O.c1ccc(CN2[CH-]N(Cc3ccccc3)C(c3ccccc3)=C2c2ccccc2)cc1,86.5%,20.8%,70%,86.4%,83%,84.5%,110%,99.8%,81.3%,–
ClCCN(CCCl)c1ccc(/C=N/Nc2ncnc3nc[nH]c23)cc1,62.8%,61.2%,106%,96.2%,–,58.9%,72.7%,106%,–,57.8%
COC[C@@H]1C[C@@]2(C)[C@@H](CC[C@@H]3[C@@H]2CC[C@@]2(C)[C@H]3CC[C@]2(C)O)CC1=O,102%,85.8%,96.4%,116%,105%,102%,90.7%,83.2%,94.5%,–
ClCCN(CCCl)c1nc(Cl)c(C2CC(c3ccccc3)=NN2c2cc(Cl)cc(Cl)c2)s1 (stereo unspecified),107%,99.1%,103%,98.7%,–,96.7%,101%,95.9%,108%,107%
CC(=O)OCC1O[C@@H]([S-])C(OC(C)=O)[C@H](OC(C)=O)[C@@H]1OC(C)=O.[Au+].c1ccc(CN2[CH-]N(Cc3ccccc3)C(c3ccccc3)=C2c2ccccc2)cc1,68.5%,1.59% (active),-30.2% (active),-29.4% (active),-52.3% (active),33.4%,70.7%,65.5%,48.5%,–
CCC1(C(C)C)C(=O)NC(=S)NC1=O,115%,107%,111%,114%,94.8%,96.1%,94.3%,92.2%,106%,–
COc1ccc(/C=C\c2cc(OC)c(OC)c(OC)c2)cc1OCC(=O)Nc1nc2ccc(F)cc2s1,30.2%,38.1%,38.3%,46.7%,9.41% (active),49.2%,26.7%,51%,51.9%,–
O=C(Nc1ccc(Cl)cc1)Nc1nccs1,17.7%,15.1%,45.2%,46.5%,2.93% (active),48.8%,10.8%,44.3%,18.1%,–
